Values joined by “and” are separate entries in the source; they are usually repeats but may differ in a detail not shown here. Equal entries are not always repeated. Active and inactive are the calls of the source.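 The calls were made as follows, unless noted: active = compounds whose cell count with miR-34 switched on is under 0.7 times the count with it off; inactive = the rest.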
Key:
[1] = compounds altering viability of human ES cells (AID 493140; call rule not given here;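 also: cells exposed to compounds for four days before counting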); settings: human embryonic stem cell survival screen; stronger effect = higher value
[2] = P. berghei load reduction in hepatocytes – cell-based, HepG2, luciferase luminescence, HepG2 viability, primary screen (AID 624349; in the data active = parasite load remaining mostly below about 12%, no sharp cut-off; inactive = mostly above about 10%;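 also: 100% = mean of DMSO negative control wells on the same plate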); settings: P. berghei liver stage in HepG2, luciferase luminescence, concentration not given here; parasite load remaining: stronger effect = lower value; viability: measured here: HepG2 viability without parasites
[3] = Wnt pathway potentiators raising nuclear beta-catenin – imaging, WNT3A-conditioned medium, mouse C2C12, NPC library, primary screen (AID 1117326; in the data active = nuclear beta-catenin stimulation mostly above about 4.2%, no sharp cut-off; inactive = mostly below about 10%); settings: stronger effect = higher value
[4] = stimulators of insulin release from INS-1E, primary screen, cell-based, 5 mM glucose, NPC library (AID 1117329;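 active = compound raises insulin release from rat beta cells at 5 mM glucose, no numeric limit stated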); settings: rat INS-1E insulin secretion, at 10 µM, stronger effect = higher value
[5] = growth inhibition of GSK3B-pretreated HCT116 cells – cell-based, CellTiter-Glo, 0.2 to 20 µM (AID 1117336;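 active = compounds lowering colon cancer cell viability after pretreatment blocking the GSK3B kinase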); settings: HCT116 viability after GSK3B inhibitor, at 20 µM, stronger effect = higher value
[6] = inhibition of endothelial tube formation, primary screen, imaging, VEGF stimulated, CD31 staining, tube area, NPC library (AID 1117340;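 active = compound that reduces growth-factor-driven endothelial tube area in a mixed cell culture, no cutoff stated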); settings: VEGF-stimulated ADSC/ECFC co-culture, at 10 µM, stronger effect = higher value
[7] = GLP1 release stimulators, primary, NCI-H716, NPC library (AID 1117341;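 active = compound raises GLP1 secretion from the human gut endocrine cells, with no numeric limit stated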); settings: NCI-H716 cells, at 10 µM, stronger effect = higher value
[8] = HCT116 colon cancer cell growth inhibition, primary screen, CellTiter-Glo luminescence, NPC library (AID 1117342;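 active = compounds that lower survival of HCT116 colon cancer cells in the luminescence readout, no numeric limit stated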); settings: at 20 µM (top of the series)
[9] = reduced SW480 viability measured with CellTiter-Glo, NPC library, primary (AID 1117343;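 active = compounds that lower viability of the colon cancer cells in the luminescence readout, with no numeric limit stated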); settings: CellTiter-Glo luminescence; at 20 µM (top of the series) unless noted
[10] = NPC library primary testing for decreased DLD-1 cell viability via CellTiter-Glo (AID 1117346;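 active = compounds that lower survival of DLD-1 colon cancer cells in the luminescence readout, no cutoff given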); settings: DLD-1 viability, CellTiter-Glo luminescence; at 20 µM (top of the series)
[11] = EMT-state selective cytotoxicity in co-culture – imaging, PC-3E GFP, TEM4-18 mCherry, primary screen (AID 1345086;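 active = compounds killing one labelled cell type while sparing the other, by normalised counts and ratio limits, not self-fluorescent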;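 as to all read-outs here: cells exposed to compound for 72 h before imaging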;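 as to red/green cell ratio (normalised): normalised mesenchymal count divided by normalised epithelial count so high means epithelial killing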); settings: PC-3E GFP / TEM4-18 mCherry co-culture, imaging cell counts, at 1 µM; for red/green cell ratio (normalised): actives lie on both sides, counts scaled to control wells, 1 = unselective
[12] = viability loss with induced miR-34 in A549 – imaging, A549 dox-inducible miR-34, nuclei and caspase counts, primary screen (AID 1347080); settings: A549 miR-34 inducible, Hoechst nuclei count, 48 h
[13] = MELAS cybrid and Rieske KO viability enhancers – cell-based, MELAS cybrids, Rieske KO mouse fibroblasts, CellTiter-Glo, primary screen (AID 1508586;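 active = mean z-score across replicates of 1.96 or higher in either the MELAS or the Rieske mutant cell line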;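 also: z relative to plate mean and SD of compound and empty wells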); settings: low glucose
[14] = target: NAD(+) hydrolase SARM1 (Homo sapiens) (UniProt Q6SZW1); assay: blocking NAD cleavage by SARM1 SAM-TIR – cell lysate, NAD-Glo luminescence (AID 1508614;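 active = compound whose remaining NAD level is above about 45 nM, limit read from the data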;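 also: higher remaining NAD means stronger inhibition of SARM1 NADase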); settings: SAM-TIR HEK293T lysate NADase, at 1 µM, stronger effect = higher value
[15] = measured here: epithelial PC-3E GFP cell survival
[16] = measured here: mesenchymal TEM4-18 mCherry cell survival
[17] = stronger effect = lower value, cell number ratio, induced over uninduced
[18] = measured here: relative caspase fold change +Dox/-Dox
[19] = measured here: total cells with miR-34 induction, stronger effect = lower value
[20] = measured here: total cells without miR-34 induction
[21] = MELAS cybrid survival, CellTiter-Glo 48 h, stronger effect = higher value
[22] = Rieske KO mouse fibroblast survival, CellTiter-Glo 72 h

NAD(+) hydrolase SARM1 (Homo sapiens), sequence (Q6SZW1 whole entry, looked up): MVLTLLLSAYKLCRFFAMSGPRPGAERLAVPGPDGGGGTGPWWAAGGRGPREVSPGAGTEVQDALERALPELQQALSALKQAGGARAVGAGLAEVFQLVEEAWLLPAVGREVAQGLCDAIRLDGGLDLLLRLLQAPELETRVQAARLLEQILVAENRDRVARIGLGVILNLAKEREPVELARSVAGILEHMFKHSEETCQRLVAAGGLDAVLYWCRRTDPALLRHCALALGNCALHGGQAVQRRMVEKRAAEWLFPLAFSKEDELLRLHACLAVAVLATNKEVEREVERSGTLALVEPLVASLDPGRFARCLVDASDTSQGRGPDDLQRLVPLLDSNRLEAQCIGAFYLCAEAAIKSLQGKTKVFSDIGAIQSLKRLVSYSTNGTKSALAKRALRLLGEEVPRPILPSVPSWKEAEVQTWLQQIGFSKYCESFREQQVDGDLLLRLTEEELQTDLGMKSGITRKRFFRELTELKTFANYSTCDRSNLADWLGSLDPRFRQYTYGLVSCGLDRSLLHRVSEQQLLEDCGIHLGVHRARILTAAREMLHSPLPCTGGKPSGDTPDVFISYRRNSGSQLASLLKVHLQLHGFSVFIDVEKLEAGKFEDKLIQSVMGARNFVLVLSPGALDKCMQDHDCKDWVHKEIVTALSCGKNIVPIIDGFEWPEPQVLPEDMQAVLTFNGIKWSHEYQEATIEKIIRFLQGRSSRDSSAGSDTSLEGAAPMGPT

C[C@@H](O)[C@H]1C(=O)N2C(C(=O)O)=C(SCCN=CN)C[C@H]12
survival [1]: 8.25 (inactive) | parasite load remaining [2]: 97.9% (inactive) and 82.7% (inactive) and 21.5% (inactive) | viability [2]: 121% and 75.9% and 75.5% | nuclear beta-catenin stimulation ([3]; at 10 µM): 0.4% (inactive) | nuclear beta-catenin stimulation ([3]; stimulation, at 2 µM): 4% | insulin secretion stimulation [4]: -0.5% (inactive) | viability decrease [5]: 6.7% (inactive) | tube area decrease [6]: 8.2% (inactive) | GLP1 secretion stimulation [7]: -1.8% (inactive) | inhibition of viability [8]: 1.15% (inactive) | viability decrease (inhibition) [9]: -18.3% (inactive) | viability decrease (inhibition) [10]: 2% (inactive) | red/green cell ratio (normalised) [11]: 0.95 (inactive) | normalised cell number [11, 15]: 1.17 | normalised cell number [11, 16]: 1.11 | fold change [12, 17]: 1.02 (inactive) and 0.837 (inactive) and 0.836 (inactive) | fold change [12, 18]: 2.4 and 1.6 and 1.5 | cell count [12, 19]: 10800 and 9100 and 8570 | cell count [12, 20]: 10500 and 10900 and 10300 | z-score [13, 21]: 0.502 (inactive) and 0.0491 (inactive) | z-score [13, 22]: -0.015 and -0.95 | remaining NAD [14]: 10 nM (inactive)

O=C1OC(CN2CCOCC2)CN1/N=C/c1ccc([N+](=O)[O-])o1 (stereo not drawn)
parasite load remaining [2]: 37.8% (inactive) | viability [2]: 89.8% | nuclear beta-catenin stimulation ([3]; at 10 µM): 1.3% (inactive) | nuclear beta-catenin stimulation ([3]; stimulation, at 2 µM): 3.6% | insulin secretion stimulation [4]: -1.4% (inactive) | viability decrease [5]: 31.8% (inactive) | tube area decrease [6]: -4.4% (inactive) | GLP1 secretion stimulation [7]: -0.3% (inactive) | inhibition of viability [8]: 24.6% (inactive) | viability decrease (inhibition) [9]: 22% (inactive) | viability decrease (inhibition) [10]: -32.5% (inactive) | red/green cell ratio (normalised) [11]: 1.05 (inactive) | normalised cell number [11, 15]: 1.05 | normalised cell number [11, 16]: 1.1 | fold change [12, 17]: 0.949 (inactive) and 0.857 (inactive) | fold change [12, 18]: 0.904 and 1.34 | cell count [12, 19]: 8490 and 8240 | cell count [12, 20]: 8940 and 9610 | z-score [13, 21]: -1.3 (inactive) | z-score [13, 22]: -1.11 | remaining NAD [14]: 10 nM (inactive)

CNC(=O)c1c(I)c(NC(C)=O)c(I)c(C(=O)O)c1I
nuclear beta-catenin stimulation ([3]; at 10 µM): 0.7% (inactive) | nuclear beta-catenin stimulation ([3]; stimulation, at 2 µM): 0.8% | insulin secretion stimulation [4]: 0.9% (inactive) | viability decrease [5]: -4.1% (inactive) | tube area decrease [6]: 4.3% (inactive) | GLP1 secretion stimulation [7]: 0.4% (inactive) | inhibition of viability [8]: 13.4% (inactive) | viability decrease (inhibition) [9]: 0.4% (inactive) | viability decrease (inhibition) [10]: -2.95% (inactive) | red/green cell ratio (normalised) [11]: 0.78 (inactive) | normalised cell number [11, 15]: 1.25 | normalised cell number [11, 16]: 0.97 | fold change [12, 17]: 0.982 (inactive) | fold change [12, 18]: 0.852 | cell count [12, 19]: 9390 | cell count [12, 20]: 9560 | remaining NAD [14]: 10 nM (inactive)

CCCCOCCOCCOCc1cc2c(cc1CCC)OCO2
nuclear beta-catenin stimulation ([3]; at 10 µM): 0.2% (inactive) | nuclear beta-catenin stimulation ([3]; stimulation, at 2 µM): 1.7% | insulin secretion stimulation [4]: 1.3% (inactive) | viability decrease [5]: -13.9% (inactive) | tube area decrease [6]: -2.7% (inactive) | GLP1 secretion stimulation [7]: -2.6% (inactive) | inhibition of viability [8]: 24.7% (inactive) | viability decrease (inhibition) [9]: 11.6% (inactive) | viability decrease (inhibition) [10]: 14.4% (inactive) | red/green cell ratio (normalised) [11]: 0.78 (inactive) | normalised cell number [11, 15]: 1.28 | normalised cell number [11, 16]: 1 | fold change [12, 17]: 0.878 (inactive) | fold change [12, 18]: 0.573 | cell count [12, 19]: 7660 | cell count [12, 20]: 8730 | remaining NAD [14]: 10 nM (inactive)

CC(=O)Nc1c(I)c(NC(C)=O)c(I)c(C(=O)O)c1I
parasite load remaining [2]: 58.9% (inactive) | viability [2]: 109% | nuclear beta-catenin stimulation ([3]; at 10 µM): 1.6% (inactive) | nuclear beta-catenin stimulation ([3]; stimulation, at 2 µM): 7.7% | insulin secretion stimulation [4]: 1.5% (inactive) | viability decrease [5]: 2.3% (inactive) | tube area decrease [6]: -9.3% (inactive) | GLP1 secretion stimulation [7]: 4.3% (inactive) | inhibition of viability [8]: 2% (inactive) | viability decrease (inhibition) [9]: -30.8% (inactive) | viability decrease (inhibition) [10]: -0.9% (inactive) | red/green cell ratio (normalised) [11]: 1.17 (inactive) | normalised cell number [11, 15]: 1.02 | normalised cell number [11, 16]: 1.19 | fold change [12, 17]: 0.866 (inactive) | fold change [12, 18]: 2.21 | cell count [12, 19]: 11200 | cell count [12, 20]: 13000 | z-score [13, 21]: 0.0135 (inactive) | z-score [13, 22]: 0.624 | remaining NAD [14]: 10 nM (inactive)
